Screening results as filed in PubChem BioAssay.
This is a sample that favours compounds with a hit; in the whole collection about 19% have one here.
TDP1 cell CPT – qHTS for Inhibitors of human tyrosyl-DNA phosphodiesterase 1 (TDP1): qHTS in cells in presence of CPT; chicken DT40 Tdp1-/-;hTDP1 cells + 20 nM CPT, ATP luminescence, 48 h; Potency, µM (doses to about 46.2 µM), without a hit: at the top dose activity change, negative = growth inhibition, most hits filed as inhibitors; 420,000 compounds, 12% hits; AID 686979, 2013; also: potency is read from the fitted curve at half-maximal effect; % is scaled to controls: 0 for no effect and ±100 for the full control effect; nearly all actives have a fitted effect of over 55% in size
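Cell growth measured by CellTiter-Glo luminescence after a minimum 48 h, 37 C compound exposure with 20 nM CPT in Tdp1-knockout DT40 cells stably expressing hTDP1, seeded 400/well; qHTS titration format.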
SW480 rerep – A quantitative high throughput screen for small molecules that induce DNA re-replication in SW480 colon adenocarcinoma cells | SW480 DNA re-replication, Hoechst DNA content imaging, 48 h | Potency, µM (series often up to 46.1 µM), for inactives: at the highest dose re-replication activation, usual class: activators | 340,000 compounds, 1.8% hits | AID 624297, 2012; also: potency is read from the fitted curve at half-maximal effect; % of control where 0% means no effect; nearly all actives have a fitted effect of over 55% in size
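First, 250 cells per well were seeded. Next, compound or vehicle (23 nL) was pinned in, plates sat 48 hr at 37 C. Finally Hoechst was added for 40 min before fluorescence scanning.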
DT40 TDP1 no CPT – qHTS for Inhibitors of human tyrosyl-DNA phosphodiesterase 1 (TDP1): qHTS in cells in absence of CPT; DT40 Tdp1-/- hTDP1 cells, no CPT, ATP luminescence, 48 h; Potency, µM (titrated, usually from 46.2 µM), for the others: at the top dose activity change, negative = growth inhibition, hits mostly inhibitors; 420,000 compounds, 15% hits; AID 686978, 2013; also: potency is read from the fitted curve at half-maximal effect; % is scaled to controls: 0 for no effect and ±100 for the full control effect; nearly all actives have a fitted effect of over 55% in size
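Compound effects on proliferation are scored in DT40 Tdp1-/-;hTDP1 cells in the absence of CPT. ATP levels (CellTiter-Glo luminescence) are recorded after a ≥48 hr, 37 °C incubation.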
IL1B secr inh – qHTS for Inhibitors of Inflammasome Signaling: IL-1-beta AlphaLISA Primary Screen; activity change, % at 57.5 µM; THP-1 LPS/ATP IL-1B secretion, AlphaLISA, 16 h; active compounds read low; 360,000 compounds, 4.7% hits; in the data active = activity change below about -50%; inconclusive = mostly about -30% to -49%; also: % is scaled to controls: 0 for no effect and ±100 for the full control effect
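Secreted IL-1B measured by AlphaLISA bead assay after 16 h compound exposure of THP-1 cells; compounds (final up to 57.5 uM) added 1 h before LPS (250 ng/mL) and ATP (1.25 mM) stimulation; lower signal means less secretion.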
MCF10A rereplic – A quantitative high throughput screen for small molecules that induce DNA re-replication in MCF 10a normal breast cells | 350,000 compounds, 2.9% hits | MCF 10A DNA re-replication, Hoechst nuclear intensity, 48 h | Potency, µM (series often up to 46.1 µM), for the others: at the top dose activity, positive = re-replication, hits mostly activators; also: potency is read from the fitted curve at half-maximal effect; % of control where 0% means no effect; nearly all actives have a fitted effect of over 50% in size
Chronic BCR inh – qHTS Assay to Find Inhibitors of Chronic Active B-Cell Receptor Signaling. AID 493014, 2011. ABC-DLBCL IkBa-CBG/CBR reporter, luminescence ratio, 4 h. 340,000 compounds, 0.05% hits. Potency, µM (highest dose often 46.1 µM), for inactives: at the top dose activity change, negative = inhibition, hits mostly inhibitors; active = well fitted inhibition curve with a large enough effect in the signal ratio, with a control signal flat, not every such curve was filed as active; inconclusive = small, poorly fitted or top-dose-only effect, or effect the other way, or a change in a side signal; the % refers to the signal ratio;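 also: potency is read from the fitted curve at half-maximal effect; plate controls were basal doxycycline-induced cells for no effect and cells given 10 µM MG132 for full effect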
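TMD8 human ABC-DLBCL cells with doxycycline-inducible IκBα–green luciferase fusion and unfused red luciferase, in 0.5% FBS medium; compounds up to 46 uM, 4 h at 37C. Green/red luminescence ratio, filter-overlap corrected, fitted to concentration-response curves.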
The depositor's hits bear a star; ? = inconclusive; · = not tested or not shown; [ ] = remark or other dose. Unless noted, calls follow the shape of the dose curve; as a rule, active = well fitted curve in the direction sought with a large enough effect; inconclusive = small, poorly fitted or top-dose-only effect, or another doubt; inactive = no such curve, though single readings can be large; an effect the other way counts as inactive or inconclusive.

SMILES	TDP1 cell CPT	SW480 rerep	DT40 TDP1 no CPT	IL1B secr inh	MCF10A rereplic	Chronic BCR inh
CCSc1ccc([C@@H]2[C@H]3C(=O)N(CC)C(=O)[C@H]3[C@]3(C(=O)OC)CCCCN23)cc1OC	?	-5.5%	16.4µM*	-9.0	?	-3.3%
CCCn1ccc2c(OCC(=O)NCc3ccc(C)cc3)cccc2c1=O	-20.4%	·	?	·	·	?
Nc1nc2ccc(Cl)cc2[nH]1	2.2%	-0.3%	?	9.7	-1.1%	·
CC(C)(C)c1ccc(C(=O)NNc2ncnc3c2cnn3-c2ccccc2)cc1	?	·	?	·	·	13.9%
O=c1[nH][nH]c2cc(=O)n(-c3cccc(C(F)(F)F)c3)nc12	-5.0%	7.8%	11.7%	-0.2	-2.0%	13.5%
O=S(=O)(NCCN1CCOCC1)c1ccc2c(c1)OCCO2	18.9%	7.5%	-18.4%	-73.9*	-2.2%	-13.5%
COc1ccc(-c2cc(C(=O)N(C)Cc3ccccc3F)c3ccccc3n2)cc1OC	?	3.2%	18.4µM*	?	?	-3.1%
COc1ccc2c(c1)-c1nc(-n3ncc(C(=O)NC(C)(C)CO)c3C3CC3)ncc1CC2	12.4%[9.04 µM]	·	?	·	·	·
CC1(C(=O)NCc2ccc(Cl)cc2)CCN1C(=O)Cc1ccc(Cl)cc1Cl (stereo not drawn)	18.4µM*	·	?	-21.3	·	·
COc1ccc(N/N=C(C)/C(=N/O)C(=O)Nc2ccccc2)cc1	?	-5.5%	14.6µM*	-8.1	23.0%	?
CN(C(=O)COC(=O)CNC(=O)c1ccccc1F)C1CCCCC1	-3.6%	-3.4%	11.8%	9.9	-1.1%	0.2%
CC(C)OC(=O)NCCOC(=O)Nc1ccc(Cl)cc1	20.6µM*	-17.8%	14.6µM*	-7.3	-5.2%	?
CCCCCCN1C[C@@H](O)[C@H](n2cc(COC(=O)c3ccccc3)nn2)C[C@@H]1c1ccccc1	?	·	?	9.6	·	·
O=C(Nc1ccccc1F)C1COc2ccccc2O1 (stereo not drawn)	-18.8%	-10.3%	7.2%	13.6	15.5%	-0.2%
Brc1ccccc1-n1nnc(-c2cnc3ccccc3c2)n1	?	26.4%[9.22 µM]	18.4µM*	-17.9	-15.9%	·
O=[N+]([O-])c1cccc2c(N3CCOCC3)ccnc12	?	-19.6%	14.6µM*	0.0	11.4%	-10.1%
O=C(c1cccnc1)N1N=C(C2CCCCC2)CC1(O)C(F)(F)F (stereo not drawn)	6.51µM*	-9.6%	8.2µM*	-7.6	0.5%	?
O=c1[nH]c(=S)[nH]c2sc3c(c12)CCCCCC3	-14.9%	-0.9%	-6.0%	18.7	?	?
CCOC(=O)c1ccc(OCC2c3cc(OC)c(OC)cc3CCN2C(=O)Cc2ccc(F)cc2)cc1 (stereo not drawn)	23.1µM*	·	18.4µM*	·	·	?
OC(CNCc1ccccc1)COc1ccccc1 (stereo not drawn)	-22.9%	6.9%	-10.1%	-0.4	-1.7%	-0.9%
COc1ccccc1N1CCN(C(=O)C2CCN(C(=O)c3cccc(Cl)c3)CC2)CC1	?	-1.3%	?	23.6	-6.0%	7.9%
COc1ccc(-n2cnc(=S)[nH]c2=S)cc1	0.581µM*	?	0.326µM*	?	0.9%	·
